Screening data (PubChem)
CHX counter: counter-screen for Shiga toxin inhibitors: cycloheximide protein synthesis inhibition; cell reporter, cycloheximide protein synthesis inhibition counterscreen; max response, %; actives 12% (n = 300,000); AID 2314; in the data active = max response mostly above about 13%, no sharp cut-off; inactive = mostly below about 14%; also: read at 38.3 µM for the half of the compounds with a filed dose
Shiga toxin inh: Shiga toxin inhibition; Vero cells, Shiga toxin protein synthesis inhibition reporter; inhibition, % at 38.7 µM; AID 2315; actives 9.2% (n = 290,000); in the data active = inhibition mostly above about 28%, no sharp cut-off; inactive = mostly below about 43%
FMDV inh: antivirals against foot and mouth disease virus | FMDV antiviral cell-based qHTS | actives 1.2% (n = 410,000) | AID 1159524 | Potency, µM (doses to about 57.9 µM), most hits filed as inhibitors; calls by dose curve; tested in HEK293T cells; also: read-out not given here; nearly all actives have a fitted effect of over 45% in size
Sm TGR inh: blocks Schistosoma mansoni thioredoxin glutathione reductase; purified TGR, DTNB reduction, TNB absorbance 405 nm; Potency, µM (titrated, usually from 114 µM), hits mostly inhibitors; actives 3% (n = 360,000); Q962Y6; active = well fitted inhibition curve with a large enough effect; inconclusive = small, poorly fitted or top-dose-only effect; inactive = no such curve, though single readings can be large or run the other way; also: nearly all actives have a fitted effect of over 60% in size
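First, TGR (20 nM dispensed) and NADPH were mixed with compound. Second, a 15 min room-temperature incubation followed. Third, further NADPH and then DTNB were added to start the reaction. Finally, TNB absorbance was monitored kinetically.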
Large screens that a line does not name were inactive. Compounds with a hit are over-represented: about 12% of the library has one in this group of screens.

CCOc1ccc(C2Sc3ccccc3NC3=C2C(=O)OC3)cc1 (stereo not given)	CHX counter 23
Cc1ccc(OCc2nc(-c3cccnc3)no2)cc1C	CHX counter 25, Shiga toxin inh 73
CCOC(=O)c1cnc2nc(NCc3cccc(Br)c3)[nH]n2c1=O	none (no result: CHX counter, Shiga toxin inh)
C=CCc1ccccc1OCC(O)CNC (stereo not given)	Sm TGR inh 25.1µM
O=C(NC(=S)NCCN1CCOCC1)c1ccc(Cl)cc1	CHX counter 24
COc1ccc(NC(=O)CN2C(=O)COc3ccc(S(=O)(=O)N4CCCCC4)cc32)cc1Cl	none (no result: CHX counter, Shiga toxin inh)
CCCCn1cnc2cc(NCc3ccccc3Cl)ccc21	none (no result: CHX counter, Shiga toxin inh)
O=C(N/N=C/c1c(Cl)[nH]c2ccccc12)c1ccc2c(c1)OCCO2	CHX counter 55, Shiga toxin inh 60
C=CCOC(=O)C1=C(C)OC(N)=C(C#N)C1c1ccc(OC)c(CSc2ccccn2)c1 (stereo not given)	none
Cc1ccccc1NC(=O)c1sc2nc3n(c(=O)c2c1C)CCC3	none (no result: CHX counter, Shiga toxin inh)
COc1ccc(CN2CCN(Cc3ccc(C)cc3)C(CCO)C2)cc1OC (stereo not given)	none
CCOc1ccc(-c2cc3c(=O)n(CC(=O)NCc4ccc(C)cc4)ccn3n2)cc1	none (no result: CHX counter, Shiga toxin inh)
Nc1ccc2c(c1)C(=O)C(=O)c1ccccc1-2	FMDV inh 5.62µM
O=C(Nc1ccc(OC(F)F)c(Cl)c1)c1ccccn1	CHX counter 41, Shiga toxin inh 94
COc1cccc(N2CCN(C(=O)CCCCCNc3nc(=S)[nH]c4ccccc34)CC2)c1	FMDV inh 25.1µM
N=C(N)SCc1ccccn1	none
CCOC(=O)c1ccc(NC(=S)NCc2ccccc2)cc1	CHX counter 11.6, Sm TGR inh inconclusive
CCOC(=O)c1ccc(NC(=O)c2ccc3c(c2)CCN3S(=O)(=O)c2ccc(Cl)cc2)cc1	FMDV inh inconclusive (no result: CHX counter, Shiga toxin inh)
Cc1nnc(SCc2cc(=O)n3c(C)cccc3n2)s1	none (no result: CHX counter, Shiga toxin inh)
O=C(O)c1ccc(NC(=O)c2ccc(COc3ccccc3)o2)cc1	none
O=C(c1ccccc1)n1nnc2ccccc21	Sm TGR inh 16µM
O=C(CSc1nc2c([nH]c3ccccc32)c(=O)n1-c1ccc(Cl)cc1)N1CCOCC1	none (no result: CHX counter, Shiga toxin inh)
COc1ccc(C(=O)NCCn2cc(SCC(=O)N3CCOCC3)c3ccccc32)cc1	none
C=CCNc1oc(-c2cccc3ccccc23)nc1C#N	CHX counter 45.6, Shiga toxin inh 44.8, Sm TGR inh inconclusive (no result: FMDV inh)
Cc1ccccc1-c1noc(CCC(=O)Nc2cccc(C)c2C)n1	none (no result: CHX counter, Shiga toxin inh)
CCOc1ccc(-c2nnc(N)s2)cc1	CHX counter 25, Shiga toxin inh 142 (no result: FMDV inh)
CCCNC(=O)c1noc2c1CCc1cc(OC)ccc1-2	CHX counter 48, Shiga toxin inh 71
CCOC(=O)Cc1csc(NC(=O)c2ccc(C)cc2)n1	CHX counter 34, Shiga toxin inh 91
Cc1onc(-c2ccccc2)c1C(=O)NCCN1Cc2ccccc2OC(c2ccsc2)C1 (stereo not given)	none (no result: CHX counter, Shiga toxin inh, Sm TGR inh)
CCc1ccc(CNc2ncc(-c3cccc(OC)c3)n2C)cc1	none (no result: CHX counter, Shiga toxin inh)
CC/C(=N\NC(=O)Nc1ccccc1)c1c(O)n(Cc2ccccc2)c(=O)[nH]c1=O	CHX counter 35, Shiga toxin inh 105
COc1ccc(C(=O)c2ccc(OC)c(OC)c2)cc1OC	none
Cc1ccc2nc(Cc3ccc(N)cc3)oc2c1	CHX counter 28, Shiga toxin inh 62
COc1ccc(NC(=O)N2CCCc3ccccc32)cc1OC	CHX counter 16
CCc1ccccc1NC(=O)c1ncoc1-c1ccco1	none (no result: CHX counter, Shiga toxin inh)
C/C(=N\NC(=O)C1(C)CC1(Br)Br)c1cccc(NC(=O)c2ccc(C)o2)c1 (stereo not given)	CHX counter 28.4, Shiga toxin inh 51.6, FMDV inh inconclusive
CSCCC(NC(=O)C1CCCCC1)C(=O)Nc1ccc(F)c(Cl)c1 (stereo not given)	none (no result: CHX counter, Shiga toxin inh)
O=C(NCCCN1CCCC1=O)Nc1cc(Cl)ccc1Cl	none
COc1ccccc1C(=O)N/N=C/c1ccc(Cl)s1	CHX counter 49, Shiga toxin inh 78
CCCn1c2ccccc2c2cnn(CC(=O)NCCc3ccc(S(N)(=O)=O)cc3)c(=O)c21	none (no result: CHX counter, Shiga toxin inh)
CC1(C)Cc2nc3oc4c(NCc5ccccc5)ncnc4c3cc2CO1	none
Cc1cccc(NC(=S)NNC(=O)c2csc(C)c2)c1	CHX counter 24, Shiga toxin inh 22
Cc1csc(NC(=O)c2cccnc2)n1	none
COc1ccc2cc(CNc3ccc(OC)c(OC)c3)c(=O)n(CC(=O)Nc3ccc(C)cc3)c2c1	none (no result: CHX counter, Shiga toxin inh)
CCOC(=O)c1ccc(NC(=O)Nc2ccc(OC)c(OC)c2)cc1	none
O=C(/C=C/c1cccs1)c1ccc(NC(=O)c2cccc(Br)c2)cc1	CHX counter 62, Shiga toxin inh 131
Cc1cccc(N2CCN(C(=O)CN3C(=O)NC(C)(C4CC4)C3=O)CC2)c1C (stereo not given)	none (no result: CHX counter, Shiga toxin inh)
Cc1nn(C(C)(C)C)c(OC(=O)c2ccc3c(c2)OCO3)c1S(=O)(=O)c1ccccc1	CHX counter 37.3, FMDV inh inconclusive
COc1cccc(NC(=O)[C@@H]2CCCN2C(=O)[C@@H]2Cc3ccccc3CN2C(=O)OC(C)(C)C)c1	CHX counter 20
CN1CCc2nc3sc(C(=O)Nc4ccccc4C(F)(F)F)c(N)c3cc2C1	none (no result: CHX counter, Shiga toxin inh)
COc1ccccc1/C=C/C(=O)N1CCC(c2ccccc2)C1 (stereo not given)	CHX counter 52.5, Shiga toxin inh 71.3
COc1ccccc1N1CCN(C(=O)Cc2c(C(=O)O)c(C)cn2C)CC1	none (no result: CHX counter, Shiga toxin inh)
COc1cc(C(=O)NC2CCCNC2)cc(OC)c1OC (stereo not given)	Sm TGR inh 35.5µM (no result: FMDV inh)
O=C(NC(=S)Nc1ccccn1)c1ccccc1	CHX counter 40, Shiga toxin inh 68
CN(C)c1ccc(-c2nnc(-c3ccccc3F)o2)cc1	CHX counter 28, Shiga toxin inh 59
Cc1ccccc1C(=O)Nn1cnc2ccccc2c1=O	CHX counter 33, Shiga toxin inh 50
CC(C)CNc1ncnc2c1sc1nc(N3CCOCC3)c3c(c12)CC(C)(C)OC3	none
O=C(CSc1ncc2c(n1)-c1ccccc1N(Cc1ccc(F)cc1)S2(=O)=O)c1ccc(Cl)cc1	none (no result: CHX counter, Shiga toxin inh)
COc1ccc(NC(=O)Nc2ccc3nccnc3c2)cc1	CHX counter 22
COc1cccc(Oc2ccc(N/C=C/C(=O)C(C)(C)C)cc2)c1	CHX counter 45, Shiga toxin inh 28
CCc1ccc(N/C(SC)=C(/C#N)C(N)=O)cc1	none
CCc1ccc(NC(=O)C(CC)n2c(=O)c(C(F)(F)F)nc3ccccc32)cc1 (stereo not given)	none (no result: CHX counter, Shiga toxin inh)
Cc1ccc(C)c(N2CCN(C(=O)c3cc(S(=O)(=O)N4CCC(C)CC4)cn3C)CC2)c1	none (no result: CHX counter, Shiga toxin inh)
CCOc1ccccc1N1CC(C(=O)Nc2ccccc2N2CCOCC2)CC1=O (stereo not given)	CHX counter 38
CC(C)(C)OC(=O)N1CCC(c2c(C(=O)NCCN3CCOCC3)cnn2-c2cccc(Cl)c2)CC1	none (no result: CHX counter, Shiga toxin inh)
Cc1cccc(N2C(=O)NC(=O)/C(=C\c3cnc(-c4ccccc4)nc3)C2=O)c1	CHX counter 14, Sm TGR inh 5µM
O=C(CN1C(=O)S/C(=C/C=C/c2ccccc2)C1=O)Nc1ccc(C(=O)O)cc1	none
